This note sets out measurements from PubChem BioAssay (EPA / NIEHS).

In assay [1] the target is human Retinoid X Receptor beta (RXRb), RXRB (gene 6257) (UniProt P28702). The assay is described as follows: ATG_RXRb_TRANS: Attagene TRANS-FACTORIAL HepG2 Assay for human Retinoid X Receptor beta (RXRb) (AID 2283013; active means hit-call score of the fitted dose curve at least 0.9, where 1 is the maximum). The gist of the method:
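Read-out: reporter mRNA induction via RT-PCR plus capillary electrophoresis fluorescence, analysed as signal increase relative to DMSO. Cells were human HepG2, transiently transfected with GAL4-UAS reporter constructs and chimeric receptor-Gal4 fusions, dosed for 24 h.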

The target in assay [2] is human Vitamin D Receptor (VDR), VDR (gene 7421) (UniProt P11473). The assay is described as follows: ATG_VDR_TRANS: Attagene TRANS-FACTORIAL HepG2 Assay for human Vitamin D Receptor (VDR) (AID 2283022; active means hit-call score of the fitted dose curve at least 0.9, where 1 is the maximum). The gist of the method:
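Multiplexed TRANS reporter in HepG2; 24 h treatment; reporter mRNA by RT-PCR plus capillary electrophoresis; upregulation scored relative to DMSO.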

Assay [3] deals with human Thyroid Receptor alpha (THRa1), THRA (gene 7067) (UniProt P10827). The assay is described as follows: ATG_THRa1_TRANS: Attagene TRANS-FACTORIAL HepG2 Assay for human Thyroid Receptor alpha (THRa1) (AID 2283014; active means hit-call score of the fitted dose curve at least 0.9, where 1 is the maximum). The gist of the method: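 Measured here is mRNA from a GAL4-UAS reporter in transfected HepG2 cells carrying a Gal4-fused receptor, 24 h post-dose. DMSO served as negative control and baseline.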
human Thyroid Receptor alpha (THRa1), THRA (gene 7067), sequence (P10827 whole entry, looked up, the tested form may be a part): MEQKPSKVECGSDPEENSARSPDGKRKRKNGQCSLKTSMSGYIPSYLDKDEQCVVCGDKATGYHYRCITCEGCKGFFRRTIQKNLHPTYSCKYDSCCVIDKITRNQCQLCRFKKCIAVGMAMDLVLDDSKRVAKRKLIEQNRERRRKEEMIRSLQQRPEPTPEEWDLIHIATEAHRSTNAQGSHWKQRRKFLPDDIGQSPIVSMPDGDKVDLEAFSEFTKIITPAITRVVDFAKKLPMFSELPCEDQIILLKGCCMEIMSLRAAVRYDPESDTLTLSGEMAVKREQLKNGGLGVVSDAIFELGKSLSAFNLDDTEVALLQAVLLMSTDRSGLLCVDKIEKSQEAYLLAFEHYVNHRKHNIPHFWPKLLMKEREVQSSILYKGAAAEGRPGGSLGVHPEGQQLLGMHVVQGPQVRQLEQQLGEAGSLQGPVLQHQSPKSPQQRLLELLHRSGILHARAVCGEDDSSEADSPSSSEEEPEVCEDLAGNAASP

Read-out in assay [4]: E-selectin (Homo sapiens) (UniProt P16581)
The assay is described as follows: BSK_3C_Eselectin: BioMAP Diversity Plus: 3C Assay for Eselectin Biomarker Activity (AID 2283015).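 On outcome: cell surface E-selectin protein quantified by ELISA 24 h after dosing.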 The following applies: primary human endothelial cells (HUVEC); actives raise or lower the signal. The gist of the method: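 Endpoint derived by bidirectional fitting against DMSO vehicle; signal is ELISA-detected E-selectin from primary HUVEC at 24 h post-dosing, with parallel SRB staining (0.1% SRB, 560 nm) flagging cytotoxicity.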

Read-out in assay [5]: Interleukin-1 alpha (IL1a), IL1A (gene 3552)
Nature of the assay: BSK_BE3C_IL1a: BioMAP Diversity Plus: BE3C Assay for Interleukin-1 alpha (IL1a) Biomarker Activity (AID 2283016). As to conditions: primary human bronchial epithelial cells; actives raise or lower the signal. The gist of the method: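 ELISA read-out of IL-1a from human lung bronchial epithelial primary cells, 24 h post-dose. Gain or loss of signal fitted relative to DMSO negative control.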

Read-out in assay [6]: Monocyte Chemoattractant Protein-1 (MCP1), CCL2 (gene 6347)
The assay is described as follows: BSK_3C_MCP1: BioMAP Diversity Plus: 3C Assay for Monocyte Chemoattractant Protein-1 (MCP1) Biomarker Activity (AID 2283017). The following applies: primary human endothelial cells (HUVEC); actives raise or lower the signal. The gist of the method: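 Using human vascular primary endothelium, researchers measured MCP-1 by ELISA 24 h after treatment, with DMSO serving as negative control for bidirectional fitting.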

Read-out in assay [7]: Monocyte Chemoattractant Protein-1 (MCP1), CCL2 (gene 6347)
Nature of the assay: BSK_4H_MCP1: BioMAP Diversity Plus: 4H Assay for Monocyte Chemoattractant Protein-1 (MCP1) Biomarker Activity (AID 2283018). The following applies: primary human endothelial cells (HUVEC); actives raise or lower the signal. The gist of the method: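 HUVEC primary cells, 24 h post-dose, MCP-1 by ELISA. Gain or loss of signal fitted bidirectionally vs DMSO baseline. Cytotoxicity: SRB stain (0.1% after 10% TCA fixation), read 560 nm, parallel cultures.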

Read-out in assay [8]: Human Leukocyte Antigen - DR isotype (HLADR), HLA-DRA (gene 3122)
The assay is described as follows: BSK_3C_HLADR: BioMAP Diversity Plus: 3C Assay for Human Leukocyte Antigen - DR isotype (HLADR) Biomarker Activity (AID 2283019).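 On outcome: ELISA of cell-surface HLA-DR on HUVEC 24 h after dosing.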 As to conditions: primary human endothelial cells (HUVEC); actives raise or lower the signal. The gist of the method:
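Compound added to primary HUVEC cultures, 24 h incubation, then HLA-DR determined by ELISA; endpoint derived by bidirectional fitting relative to DMSO negative control.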

Read-out in assay [9]: Interleukin-8 (IL8), CXCL8 (gene 3576)
Nature of the assay: BSK_3C_IL8: BioMAP Diversity Plus: 3C Assay for Interleukin-8 (IL8) Biomarker Activity (AID 2283020). The following applies: primary human endothelial cells (HUVEC); actives raise or lower the signal. The gist of the method: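 HUVEC, 3C stimulation; 24 h compound exposure; IL-8 read by ELISA; gain or loss of signal fitted relative to DMSO control.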

Read-out in assay [10]: Monokine induced gamma interferon (MIG), CXCL9 (gene 4283)
The assay is described as follows: BSK_3C_MIG: BioMAP Diversity Plus: 3C Assay for Monokine induced gamma interferon (MIG) Biomarker Activity (AID 2283021). The following applies: primary human endothelial cells (HUVEC); actives raise or lower the signal. The gist of the method:
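HUVEC, 3C system; 24 h chemical exposure; MIG by ELISA; bidirectional fit vs DMSO baseline.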

Assay [11] is described as follows: BSK_3C_SRB: Viability Assessment in the BioMAP Diversity Plus: 3C Assay (AID 2283023).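 Further: fitted both ways against DMSO so a hit may be signal rise or drop.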 The following applies: primary human endothelial cells (HUVEC). The gist of the method:
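Overt cytotoxicity is gauged in parallel confluent HUVEC cultures by SRB total-protein staining at the time of biomarker measurement, 24 h after dosing. Gain or loss of signal is fitted versus DMSO.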

Read-out in assay [12]: Matrix Metallopeptidase 1 (MMP1), MMP1 (gene 4312)
The assay is described as follows: BSK_BE3C_MMP1: BioMAP Diversity Plus: BE3C Assay for Matrix Metallopeptidase 1 (MMP1) Biomarker Activity (AID 2283024). As to conditions: primary human bronchial epithelial cells; actives raise or lower the signal. The gist of the method:
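ELISA read-out of MMP1 in human lung bronchial epithelial primary cultures, 24 h post-dose; bidirectional curve fit vs DMSO baseline, gain or loss of signal scored.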

Read-out in assay [13]: Pselectin, SELP (gene 6403)
The assay is described as follows: BSK_4H_Pselectin: BioMAP Diversity Plus: 4H Assay for Pselectin Biomarker Activity (AID 2283026). The following applies: primary human endothelial cells (HUVEC); actives raise or lower the signal. The gist of the method:
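HUVEC, 24 h chemical exposure; P-selectin read by ELISA. Bidirectional curve fit vs DMSO baseline; gain or loss of signal scored.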

Assay [14] can be described thus: BSK_4H_SRB: Viability Assessment in the BioMAP Diversity Plus: 4H Assay (AID 2283027).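 Further: cells exposed to compound for 24 h before staining.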 The following applies: primary human endothelial cells (HUVEC). The gist of the method:
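Cytotoxicity readout: sulforhodamine B (0.1%) staining of total protein after 10% TCA fixation, measured at 560 nm in human umbilical vein endothelium at 24 h. DMSO set the baseline; fitting was bidirectional.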

Assay [15] is described as follows: BSK_BE3C_SRB: Viability Assessment in the BioMAP Diversity Plus: BE3C Assay (AID 2283028).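 Further: measured 24 h after chemical dosing.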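 On AC50: fitted both ways so AC50 may mark signal gain or loss versus DMSO.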 The following applies: primary human bronchial epithelial cells. The gist of the method: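 SRB total-protein staining (0.1%, after TCA fixation) of chemically dosed human bronchial epithelial primary cells at 24 h; DMSO serves as the negative control for bidirectional curve fitting.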

Read-out in assay [16]: Urokinase-type plasminogen activator receptor (uPAR), PLAUR (gene 5329)
Nature of the assay: BSK_4H_uPAR: BioMAP Diversity Plus: 4H Assay for Urokinase-type plasminogen activator receptor (uPAR) Biomarker Activity (AID 2283030). As to conditions: primary human endothelial cells (HUVEC); actives raise or lower the signal. The gist of the method: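 Endpoint derived via bidirectional curve fitting against DMSO baseline; readout was ELISA detection of uPAR on umbilical vein endothelial cells at 24 h post-treatment, with SRB-stained parallel cultures assessing cytotoxicity.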

Read-out in assay [17]: Vascular endothelial growth factor receptor 2 (Homo sapiens) (UniProt P35968)
Nature of the assay: BSK_4H_VEGFRII: BioMAP Diversity Plus: 4H Assay for Vascular endothelial growth factor receptor 2 (VEGFR2) Biomarker Activity (AID 2283031). As to conditions: primary human endothelial cells (HUVEC); actives raise or lower the signal. The gist of the method: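 In this multiplexed HUVEC system, biomarker ELISA was performed after 24 h chemical exposure. Parallel SRB staining (TCA fixation, 560 nm) tracked cytotoxicity; DMSO served as baseline.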

Read-out in assay [18]: Human Leukocyte Antigen - DR isotype (HLADR), HLA-DRA (gene 3122)
The assay is described as follows: BSK_BE3C_HLADR: BioMAP Diversity Plus: BE3C Assay for Human Leukocyte Antigen - DR isotype (HLADR) Biomarker Activity (AID 2283032). As to conditions: primary human bronchial epithelial cells; actives raise or lower the signal. The gist of the method: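 Primary human bronchial epithelial cells (BE3C); 24 h chemical exposure; HLA-DR by ELISA; bidirectional curve fit vs DMSO baseline.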

Read-out in assay [19]: Vascular cell adhesion molecule 1 (VCAM1), VCAM1 (gene 7412)
Nature of the assay: BSK_4H_VCAM1: BioMAP Diversity Plus: 4H Assay for Vascular cell adhesion molecule 1 (VCAM1) Biomarker Activity (AID 2283033).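 On outcome: cell-surface VCAM-1 protein measured by ELISA.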 The following applies: primary human endothelial cells (HUVEC); actives raise or lower the signal. The gist of the method:
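HUVEC, 24 h post-dose; VCAM-1 by ELISA. Bidirectional curve fit vs DMSO baseline. Parallel SRB total-protein stain (0.1% SRB after 10% TCA fixation, 560 nm) for cytotoxicity.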

Records with an inconclusive call do not appear. The source made the active and inactive calls. How the source made its calls, unless noted: active means hit-call score of the fitted dose curve at least 0.9, where 1 is the maximum; inactive means score below 0.9.

For orientation: AC50 means the midpoint of the concentration-response curve, whichever way the signal moves.

human Vitamin D Receptor (VDR), VDR (gene 7421), sequence (P11473 whole entry, looked up): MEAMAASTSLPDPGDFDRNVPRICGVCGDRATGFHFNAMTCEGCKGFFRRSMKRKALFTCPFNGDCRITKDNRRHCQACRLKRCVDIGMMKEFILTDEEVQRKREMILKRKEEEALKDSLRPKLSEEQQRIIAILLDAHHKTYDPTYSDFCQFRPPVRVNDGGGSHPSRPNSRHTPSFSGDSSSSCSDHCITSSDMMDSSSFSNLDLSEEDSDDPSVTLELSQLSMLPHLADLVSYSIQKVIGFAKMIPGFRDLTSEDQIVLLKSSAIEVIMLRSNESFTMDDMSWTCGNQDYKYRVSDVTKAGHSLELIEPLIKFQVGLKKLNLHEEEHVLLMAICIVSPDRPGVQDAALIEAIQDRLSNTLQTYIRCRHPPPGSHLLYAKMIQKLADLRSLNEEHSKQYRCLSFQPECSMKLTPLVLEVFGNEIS
E-selectin (Homo sapiens), sequence (P16581 whole entry, looked up): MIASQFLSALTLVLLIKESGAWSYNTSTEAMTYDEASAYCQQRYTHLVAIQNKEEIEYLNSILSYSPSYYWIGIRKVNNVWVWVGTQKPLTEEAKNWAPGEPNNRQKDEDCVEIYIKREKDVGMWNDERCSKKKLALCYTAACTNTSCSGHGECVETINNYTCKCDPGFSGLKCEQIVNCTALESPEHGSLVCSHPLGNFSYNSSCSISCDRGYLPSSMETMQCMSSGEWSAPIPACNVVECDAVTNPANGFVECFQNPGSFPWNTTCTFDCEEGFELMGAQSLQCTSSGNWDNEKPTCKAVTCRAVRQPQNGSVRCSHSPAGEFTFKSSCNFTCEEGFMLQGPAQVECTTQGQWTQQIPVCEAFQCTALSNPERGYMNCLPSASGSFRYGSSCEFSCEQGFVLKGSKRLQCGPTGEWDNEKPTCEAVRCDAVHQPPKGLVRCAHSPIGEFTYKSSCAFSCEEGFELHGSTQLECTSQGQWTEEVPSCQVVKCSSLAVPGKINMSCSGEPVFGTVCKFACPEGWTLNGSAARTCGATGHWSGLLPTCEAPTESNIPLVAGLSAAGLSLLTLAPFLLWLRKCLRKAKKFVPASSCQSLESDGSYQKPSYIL
human Retinoid X Receptor beta (RXRb), RXRB (gene 6257), sequence (P28702 whole entry, looked up, the tested form may be a part): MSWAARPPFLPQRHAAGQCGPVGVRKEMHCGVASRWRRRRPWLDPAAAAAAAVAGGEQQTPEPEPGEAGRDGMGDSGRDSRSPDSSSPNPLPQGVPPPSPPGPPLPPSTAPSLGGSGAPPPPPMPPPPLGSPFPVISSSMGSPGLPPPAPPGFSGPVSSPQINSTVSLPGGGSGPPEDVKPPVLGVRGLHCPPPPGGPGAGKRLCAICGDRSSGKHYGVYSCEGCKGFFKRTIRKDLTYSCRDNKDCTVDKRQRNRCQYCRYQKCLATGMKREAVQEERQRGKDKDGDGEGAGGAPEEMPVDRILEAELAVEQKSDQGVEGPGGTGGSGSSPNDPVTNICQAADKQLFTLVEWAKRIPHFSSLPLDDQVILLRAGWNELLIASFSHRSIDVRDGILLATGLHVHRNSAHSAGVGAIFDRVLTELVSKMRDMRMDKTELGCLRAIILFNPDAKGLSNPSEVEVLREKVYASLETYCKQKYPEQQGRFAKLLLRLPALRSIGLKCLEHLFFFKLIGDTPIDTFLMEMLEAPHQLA

`FC(F)(F)C(=NOCC1OCCO1)c1ccc(Cl)cc1`: the concentration at half-maximal activity (AC50) in assay [1] was 20.4 µM (active). In addition, the compound was classed as inactive in [2].
For `CC(C)C(=O)C(C)C`, the compound was called inactive in assay [3], in assay [4], in [5], in assay [6], in assay [7] and in assay [8]. Besides, the result in assay [9], in [10], in assay [11], in assay [12], in assay [13] and in assay [14] was inactive. Moreover, the outcome in assay [15], in assay [16], in [17], in assay [18] and in [19] was inactive.
Turning to `COCC(C)N` (stereo not drawn), the result in [3] was inactive.
For `N[C@H]1C(O)O[C@H](CO)[C@H](O)[C@@H]1O` (stereo partly drawn), in assay [3], the outcome was inactive.
Same read-out and setting: next, `O=c1[nH]c(=O)c2[nH]c(=O)[nH]c2[nH]1`: “inactive”; `O=CC1CC1`: “inactive”; `O=c1cc[nH]c(=S)[nH]1`: “inactive”.
For the compound `O=C1CCCN1CCO`, the outcome in assay [3], in assay [4], in [5], in assay [6], in assay [7] and in [8] was inactive. The outcome in assay [9], in assay [10], in assay [2], in assay [11], in assay [12] and in assay [13] was inactive. Besides, the result in [14], in assay [15], in assay [16], in assay [17], in assay [18] and in assay [19] was inactive.
Take `C=CCOc1c(Br)cc(Br)cc1Br`: the compound was called inactive in assay [3], in assay [9], in [10], in assay [2], in assay [14] and in [17]. For the same compound, the half-maximal activity concentration (AC50) in assay [4] was 20 µM (active); in assay [5], 20 µM (active); in assay [6], 20 µM (active); in assay [7], 20 µM (active); in assay [8] it was 24.8 µM (active); in [11], 29.3 µM (active). The AC50 in assay [12] is 3.97 µM (active); in assay [13], 20 µM (active); in assay [15], 31.4 µM (active); in assay [16], 31 µM (active); in assay [18] it was 29 µM (active); in [19], 31.5 µM (active).
As for `CC(=O)OCCC1CCCCC1`, the compound was classed as inactive in assay [3].
Consider `CCCCCc1ccc(Cl)cc1`, for which the compound was called inactive in assay [1] and in assay [2].
